Data reported in PubChem BioAssay (NCATS).
Calls of active or inactive are those of the source. Where a call stands in place of a potency, no number is given. Calls follow the shape of the dose curve; as a rule, active = well fitted inhibition curve with a large enough effect; inconclusive = small, poorly fitted or top-dose-only effect; inactive = flat fitted curve, though single readings scatter.

The compounds below were run on Nanoluciferase (engineered Oplophorus gracilirostris luciferase) (assay: Primary Nanoluciferase (NLuc) qHTS assay for identification of artifact compounds. (AID 1845222;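 also: NLuc secreted into diluted conditioned medium of S16 cells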)). Conditions: NLuc-conditioned medium, Nano-Glo luminescence, 5 min; series mostly up to 54.1 µM.
Outline: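 qHTS format, against NLuc in S16 cell-conditioned medium. Nano-Glo substrate 1:100 was added after 15 min at room temperature. Luminescence was taken after a further 5 min.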
`COCc1c(Cl)ccc2c1CC[C@H]2c1ncc[nH]1` was tested, and the Potency was “inactive”. For `CC[C@@H](C)[C@@H]1OC2(C=C[C@H]1C)C[C@@H]1C[C@H](C/C=C(\C)[C@H](O[C@H]3C[C@H](OC)[C@H](O[C@H]4C[C@H](OC)[C@H](NC(C)=O)[C@H](C)O4)[C@H](C)O3)[C@H](C)/C=C/C=C3\CO[C@H]4[C@H](O)C(C)=C[C@@H](C(=O)O1)[C@@]34O)O2` (some centres undefined), the Potency was “inactive”. In the case of `CN(C)c1cccc(Oc2cnc(Nc3cccc(O)c3)nc2)c1`, the Potency is reported as “inactive”. In the case of `O=c1[nH]cnc2c([C@@H]3N[C@H](CO)[C@@H](O)[C@H]3O)c[nH]c12`, the Potency is reported as “inactive”. In the case of `C=C(C)[C@@H]1CC=C(COC(=O)NC(=O)c2ncn3c(=O)n(C)nnc23)CC1`, the Potency is reported as “inactive”. For `C=C[C@@]1(C)CCC2C(=CCC3[C@]2(C)CCC[C@@]3(C)C(=O)O)C1` (some centres undefined), the Potency was “inactive”. For `O=C(Nc1cccc([N+](=O)[O-])c1)c1cccc(S(=O)(=O)N2CCCCCC2)c1`, the Potency was “inactive”. For `OC1C=C2C3CN(Cc4cc5c(cc43)OCO5)C2CC1O` (centres undefined), the Potency was “inactive”. For `CN1CCc2cc3c(cc2C(=O)Cc2cc4c(cc2C1)OCO4)OCO3`, the Potency was “inactive”. For `CCOc1ccc(CCNC(=O)c2cc3sc(Cl)cc3n2C)cc1OCC`, the Potency was “inactive”. `C=C1C(=O)O[C@@H]2C[C@H](C)[C@@H]3CC(=O)[C@H](O)[C@@]3(C)C[C@H]12` was tested, and the Potency was “inactive”. In the case of `COc1ccc(C2Oc3c(OC)cc(CCCO)cc3C2COC2OC(CO)C(O)C(O)C2O)cc1OC` (centres undefined), the Potency is reported as “inactive”. In the case of `CC(C)=C[C@@H]1[C@H](CO[C@@H]2O[C@H](CO)[C@@H](O)[C@H](O)[C@H]2O)C1(C)C`, the Potency is reported as “inactive”. For `C=CS(=O)(=O)NC1CCN(C(=O)CNc2cc(I)c(Cl)cc2OC)CC1`, the Potency was “inactive”. `N#Cc1cc(-c2ccnc(Nc3ccc(N4CCOCC4)cc3)n2)ccc1OC1CCOCC1` was tested, and the Potency was “inactive”. In the case of `CC(O)C(C)n1ncn(-c2ccc(N3CCN(c4ccc(OCC5COC(Cn6cncn6)(c6ccc(Cl)cc6Cl)O5)cc4)CC3)cc2)c1=O` (centres undefined), the Potency is reported as “inactive”. With `CCn1c(=O)c(-c2ccc(-c3cncs3)cc2Cl)cc2cnc(Nc3ccc(N4CCN(C)CC4)cc3)nc21` the Potency was “inactive”. With `CC(=O)O[C@]1(C(C)=O)CC[C@H]2[C@@H]3CCC4=CC(=O)CCC4=C3[C@@H](c3ccc(N(C)C)cc3)C[C@@]21C` the Potency was “inactive”. `Cc1c(F)ccc(C(=O)Nc2cc([N+](=O)[O-])ccc2N2CCN(C)CC2)c1Cl` was tested, and the Potency was “inactive”. With `CCOc1ccc(-n2c([C@@H](C)N(Cc3cccnc3)C(=O)Cc3ccc(OC(F)(F)F)cc3)nc3ncccc3c2=O)cc1` the Potency was “inactive”. `CC(C)(C)OC(=O)c1ncn2c1C(C)(C)Nc1ccccc1-2` was tested, and the Potency was “inactive”. For `CC[C@@H](C)Nc1cc(C(=O)NC2CC3CCC(C2)N3c2ccc(C(=O)C3CC3)cn2)c(C)cc1C(N)=O` (some centres undefined), the Potency was “inactive”. In the case of `CCC/C=C/C=C/C1CC(O)C2(O)C(=O)OCC12` (centres undefined), the Potency is reported as “inactive”. In the case of `Cc1c(NC(=O)c2cc3c(s2)CCCC3)cccc1-c1cn(C)c(=O)c(Nc2ccc(C3C(=O)N(C)CCN3C)cc2)n1` (centres undefined), the Potency is reported as “inactive”. In the case of `O=c1ccc2ccc(OCCCCN3CCN(c4cccc5sccc45)CC3)cc2[nH]1`, the Potency is reported as “inactive”. For `COc1cc(-c2cn(C3CCc4c(F)cccc4N(CC(F)(F)F)C3=O)nn2)ccc1-n1cnc(C)c1` (centres undefined), the Potency was “inactive”. `CC1CCCC(O)CC(=O)c2c(O)cc(O)cc2CC(=O)O1` (centres undefined) was tested, and the Potency was “inactive”. `CC(C)(O)/C=C/C(=O)[C@](C)(O)[C@H]1[C@H](O)C[C@@]2(C)[C@@H]3CC=C4[C@@H](C[C@H](O[C@@H]5O[C@H](CO)[C@@H](O)[C@H](O)[C@H]5O)C(=O)C4(C)C)[C@]3(C)C(=O)C[C@]12C` was tested, and the Potency was “inactive”. For `O=C1Nc2ccccc2-c2nc3ccccc3c(=O)n2-c2c(O)cccc21`, the Potency was “inactive”. In the case of `C=CC(=O)N1CCN(C(=O)CNc2cc(-c3ccccc3Cl)c(Cl)cc2OC)CC1`, the Potency is reported as “inactive”. For `Cn1c(CO)c(-c2ccccc2)c2cc([N+](=O)[O-])ccc21`, the Potency was “inactive”. With `Cc1cn2c(n1)Cc1ccc(Cl)cc1C(c1ccc(N)cc1)=N2` the Potency was “inactive”. For `CCCc1cc(C)[nH]c(=O)c1CNC(=O)c1cc(-c2ccc(N3CCN(C(C)C)CC3)nc2)cc2c1cnn2C(C)C`, the Potency was “inactive”. `CCC(C)/C=C(C)/C=C/C1=CC2=C(Cl)C(=O)C(C)(OC(C)=O)C(=O)C2(O)C(OC)O1` (centres undefined) was tested, and the Potency was “inactive”. For `O=C(NNc1nc2cc(F)ccc2n2cccc12)c1cnccn1`, the Potency was “inactive”. `Cc1ccc(NC(=O)C(C)C)cc1C1CCN(Cc2ccc(Oc3ccc(F)c(F)c3)cc2)CC1` was tested, and the Potency was “inactive”. In the case of `C=C1[C@@H](OC(C)=O)CC[C@@]2(C)[C@@H](OC(C)=O)[C@H](OC(C)=O)C3=C(C)C[C@H](OC(=O)C(C)CC)[C@@H]([C@@H](OC(C)=O)[C@H]12)C3(C)C` (some centres undefined), the Potency is reported as “inactive”. With `O=[N+]([O-])c1ccc(Oc2ccc3c(c2)CCC(c2ccccc2)O3)nc1` (centres undefined) the Potency was “inactive”. `CC(C)C[C@@H](C(=O)N[C@@H](Cc1ccc(OCc2ccccc2)cc1)C(=O)NC(C)(C)C)N(C)Cc1ccc(C(C)(C)C)cc1` was tested, and the Potency was “inactive”.
